Source: the supplement of paper PMC4709259
Counter-ions that a name gives are not always drawn. ± gives the standard deviation.

Assays:
[1] = tested on: Jurkat; assay: mean cell size (FSC-A) relative to DMSO control (fraction of control); higher = larger cells; settings: 48 h
In short: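 Jurkat cells seeded at 600 cells/µl were incubated 1 h, then exposed for 48h to the Enzo Screen-Well FDA Approved Drug Library v2.0 at 25µM in 0.9% (v/v) final DMSO. Drugs that cut counts below 20% of controls were diluted 10-fold and retested, down to 25nM. Cell count and mean cell size (forward scatter area) were read on an Accuri C6 flow cytometer, relative to solvent-only controls. Plates held 6-12 controls; values are means of 3 biological replicates.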

[2] = tested on: Jurkat; assay: cell count relative to DMSO control (fraction of control); higher = more cells (less growth inhibition); settings: 48 h

Row | SMILES | mean cell size [1] | cell count [2]
1 | CCc1nn(CCCN2CCN(c3cccc(Cl)c3)CC2)c(=O)n1CCOc1ccccc1 [Nefazodone·HCl] (concentration: 25 µM) | 0.924 ± 0.015 | 0.601 ± 0.02
2 | COc1ccccc1OCC(O)COC(N)=O (centres undefined) [Methocarbamol] (concentration: 25 µM) | 0.969 ± 0.057 | 0.715 ± 0.14
3 | COc1c2occc2cc2ccc(=O)oc12 [Methoxsalen (Xanthotoxin)] (concentration: 25 µM) | 1.04 ± 0.019 | 0.761 ± 0.14
4 | CC(c1cc2ccccc2s1)N(O)C(N)=O (centres undefined) [Zileuton] (concentration: 25 µM) | 1 ± 0.038 | 0.839 ± 0.068
5 | CC[C@@H]1C(=O)OC[C@@H]1Cc1cncn1C [Pilocarpine·HCl] (concentration: 25 µM) | 0.97 ± 0.049 | 0.246 ± 0.11
6 | CC(=O)c1ccc(S(=O)(=O)NC(=O)NC2CCCCC2)cc1 [Acetohexamide] (concentration: 25 µM) | 1.02 ± 0.063 | 0.723 ± 0.068
7 | Cc1nnc(SCC2=C(C(=O)O)N3C(=O)[C@@H](NC(=O)Cn4cnnn4)[C@H]3SC2)s1 [Cefazolin·Na] (concentration: 25 µM) | 0.964 ± 0.048 | 0.768 ± 0.013
8 | CC(=O)OCC(=O)[C@@]1(O)CC[C@H]2[C@@H]3CCC4=CC(=O)CC[C@]4(C)[C@H]3C(=O)C[C@@]21C [Cortisone Acetate] (concentration: 25 µM) | 1.01 ± 0.028 | 0.823 ± 0.082
9 | Nc1nc(=O)n([C@@H]2CS[C@H](CO)O2)cc1F [Emtricitabine] (concentration: 25 µM) | 1.03 ± 0.019 | 0.581 ± 0.14
10 | CSc1ccc2c(c1)N(CCC1CCCCN1C)c1ccccc1S2 (centres undefined) [Thioridazine·HCl] (concentration: 2.5 µM) | 1.08 ± 0.014 | 0.646 ± 0.18
11 | CC(C)C[C@H](NC(=O)[C@H](Cc1ccccc1)NC(=O)c1cnccn1)B(O)O [Bortezomib] (concentration: 25 nM) | 0.894 ± 0.064 | 0.112 ± 0.11
12 | CC(O)(P(=O)(O)O)P(=O)(O)O [Etidronate Disodium] (concentration: 25 µM) | 1 ± 0.052 | 0.595 ± 0.17
13 | NCc1ccc(S(N)(=O)=O)cc1 [Mafenide·HCl] (concentration: 25 µM) | 0.92 ± 0.056 | 1.17 ± 0.04
14 | Clc1ccc(CCC(Cn2ccnc2)Sc2c(Cl)cccc2Cl)cc1 (centres undefined) [Butoconazole Nitrate] (concentration: 25 µM) | 0.953 ± 0.05 | 0.953 ± 0.094
15 | CCCCCCCCCC(=O)N[C@@H](Cc1c[nH]c2ccccc12)C(=O)N[C@H](CC(N)=O)C(=O)N[C@@H](CC(=O)O)C(=O)N[C@@H]1C(=O)NCC(=O)N[C@@H](CCCN)C(=O)N[C@@H](CC(=O)O)C(=O)N[C@H](C)C(=O)N[C@@H](CC(=O)O)C(=O)NCC(=O)N[C@H](CO)C(=O)N[C@@H]([C@H](C)CC(=O)O)C(=O)N[C@@H](CC(=O)c2ccccc2N)C(=O)O[C@@H]1C [Daptomycin] (concentration: 25 µM) | 0.975 ± 0.025 | 0.917 ± 0.039
16 | N=C(N)c1ccc(OCCCCCOc2ccc(C(=N)N)cc2)cc1 [Pentamidine Isethionate] (concentration: 25 µM) | 0.878 ± 0.021 | 0.601 ± 0.055
17 | NS(=O)(=O)c1cc2c(cc1Cl)NCNS2(=O)=O [Hydrochlorothiazide] (concentration: 25 µM) | 0.901 ± 0.044 | 0.411 ± 0.088
18 | O=NN(CCCl)C(=O)NC1CCCCC1 [Lomustine] (concentration: 25 µM) | 1.19 ± 0.07 | 0.287 ± 0.11
19 | CCN(CC)CCCC(C)Nc1ccnc2cc(Cl)ccc12 (centres undefined) [Chloroquine Diphosphate] (concentration: 25 µM) | 0.947 ± 0.025 | 1.03 ± 0.099
20 | CCCCNC(=O)NS(=O)(=O)c1ccc(C)cc1 [Tolbutamide] (concentration: 25 µM) | 0.976 ± 0.032 | 0.606 ± 0.22
21 | CN(N=O)C(=O)N[C@@H]1[C@@H](O)[C@H](O)[C@@H](CO)O[C@@H]1O [Streptozocin] (concentration: 25 µM) | 0.939 ± 0.014 | 0.897 ± 0.034
22 | Cc1cn([C@H]2C=C[C@@H](CO)O2)c(=O)[nH]c1=O [Stavudine] (concentration: 25 µM) | 1.04 ± 0.06 | 0.764 ± 0.071
23 | CC[C@]1(O)C[C@@H]2CN(CCc3c([nH]c4ccccc34)[C@@](C(=O)OC)(c3cc4c(cc3OC)N(C)[C@H]3[C@@](O)(C(=O)OC)[C@H](OC(C)=O)[C@]5(CC)C=CCN6CC[C@]43[C@@H]65)C2)C1 [Vinblastine Sulfate] (concentration: 25 nM) | 0.971 ± 0.031 | 0.0701 ± 0.058
24 | Clc1cccc(Cl)c1NC1=NCCN1 [Clonidine·HCl] (concentration: 25 µM) | 0.931 ± 0.049 | 0.224 ± 0.083

Row | SMILES | mean cell size [1] | cell count [2]
25 | CO/N=C(\C(=O)N[C@@H]1C(=O)N2C(C(=O)O)=C(COC(N)=O)CS[C@H]12)c1ccco1 [Cefuroxime·Na] (concentration: 25 µM) | 0.994 ± 0.028 | 0.945 ± 0.051
26 | NC(=O)Cc1cccc(C(=O)c2ccccc2)c1N [Nepafenac] (concentration: 25 µM) | 0.934 ± 0.019 | 0.727 ± 0.025
27 | CN1C(=O)OC(C)(C)C1=O [Trimethadione] (concentration: 25 µM) | 1.07 ± 0.016 | 1.02 ± 0.025
28 | CN1C(C(=O)Nc2ccccn2)=C(O)c2ccccc2S1(=O)=O [Piroxicam] (concentration: 25 µM) | 0.9597 ± 0.0066 | 0.738 ± 0.07
29 | Nc1nc2[nH]cnc2c(=S)[nH]1 [Thioguanine (6-Thioguanine)] (concentration: 25 µM) | 0.935 ± 0.045 | 1.09 ± 0.061
30 | CCN(CC)C(=O)/C(C#N)=C/c1cc(O)c(O)c([N+](=O)[O-])c1 [Entacapone] (concentration: 25 µM) | 1.06 ± 0.055 | 0.519 ± 0.059
31 | Cc1cnc(C(=O)NCCc2ccc(S(=O)(=O)NC(=O)NC3CCCCC3)cc2)cn1 [Glipizide] (concentration: 25 µM) | 1.09 ± 0.049 | 0.612 ± 0.11
32 | Cc1c2oc3c(C)ccc(C(=O)N[C@@H]4C(=O)N[C@H](C(C)C)C(=O)N5CCC[C@H]5C(=O)N(C)CC(=O)N(C)[C@@H](C(C)C)C(=O)O[C@@H]4C)c3nc-2c(C(=O)N[C@@H]2C(=O)N[C@H](C(C)C)C(=O)N3CCC[C@H]3C(=O)N(C)CC(=O)N(C)[C@@H](C(C)C)C(=O)O[C@@H]2C)c(N)c1=O [Dactinomycin (= Actinomycin D)] (concentration: 25 nM) | 0.784 ± 0.019 | 0.49 ± 0.11
33 | COC(=O)C1=C(C)NC(C)=C(C(=O)OCCN(C)Cc2ccccc2)C1c1cccc([N+](=O)[O-])c1 (centres undefined) [Nicardipine·HCl] (concentration: 25 µM) | 1.01 ± 0.071 | 0.568 ± 0.034
34 | c1cnc2cc3c(cc2n1)[C@@H]1CNC[C@H]3C1 [Varenicline Tartrate] (concentration: 25 µM) | 1.02 ± 0.038 | 1.01 ± 0.062
35 | COc1cc2c(cc1OC)C(=O)C(CC1CCN(Cc3ccccc3)CC1)C2 (centres undefined) [Donepezil·HCl] (concentration: 25 µM) | 1.032 ± 0.0096 | 0.487 ± 0.13
36 | CN(C)[C@@H]1C(=O)C(C(N)=O)=C(O)[C@@]2(O)C(=O)C3=C(O)c4c(O)ccc(Cl)c4[C@@H](O)[C@H]3C[C@@H]12 [Demeclocycline·HCl] (concentration: 25 µM) | 0.811 ± 0.028 | 0.219 ± 0.039
37 | OCCN1CCN(CCCN2c3ccccc3Sc3ccc(Cl)cc32)CC1 [Perphenazine] (concentration: 2.5 µM) | 1 ± 0.029 | 0.556 ± 0.11
38 | CN1CCC(=C2c3ccccc3C=Cc3ccccc32)CC1 [Cyproheptadine·HCl Sesquihydrate] (concentration: 25 µM) | 0.935 ± 0.027 | 0.762 ± 0.049
39 | CN(C)CCOC(c1ccc(Cl)cc1)c1ccccn1 (centres undefined) [Carbinoxamine Maleate] (concentration: 25 µM) | 0.968 ± 0.054 | 0.735 ± 0.064
40 | CC(C)C[C@H](NC(=O)[C@@H](COC(C)(C)C)NC(=O)[C@H](Cc1ccc(O)cc1)NC(=O)[C@H](CO)NC(=O)[C@H](Cc1c[nH]c2ccccc12)NC(=O)[C@H](Cc1cnc[nH]1)NC(=O)[C@@H]1CCC(=O)N1)C(=O)N[C@@H](CCCNC(=N)N)C(=O)N1CCC[C@H]1C(=O)NNC(N)=O [Goserelin Acetate] (concentration: 25 µM) | 0.953 ± 0.045 | 1.044 ± 0.003
41 | Nc1ncnc2c1ncn2[C@@H]1O[C@H](CO)[C@@H](O)[C@H]1O [Adenosine] (concentration: 25 µM) | 1 ± 0.041 | 0.73 ± 0.082
42 | OCCN1CCN(CCCN2c3ccccc3Sc3ccc(C(F)(F)F)cc32)CC1 [Fluphenazine·HCl] (concentration: 2.5 µM) | 1.13 ± 0.017 | 0.701 ± 0.079
43 | Cc1ccc(N(CC2=NCCN2)c2cccc(O)c2)cc1 [Phentolamine·HCl] (concentration: 25 µM) | 1.09 ± 0.072 | 0.612 ± 0.16
44 | CO[C@H]1C[C@@H]2CC[C@@H](C)[C@@](O)(O2)C(=O)C(=O)N2CCCC[C@H]2C(=O)O[C@H]([C@H](C)C[C@@H]2CC[C@@H](OCCO)[C@H](OC)C2)CC(=O)[C@H](C)/C=C(\C)[C@@H](O)[C@@H](OC)C(=O)[C@H](C)C[C@H](C)/C=C/C=C/C=C/1C [Everolimus] (concentration: 2.5 µM) | 0.761 ± 0.015 | 0.552 ± 0.072
45 | NC(=O)C(c1ccccc1)(c1ccccc1)[C@@H]1CCN(CCc2ccc3c(c2)CCO3)C1 [Darifenacin·HBr] (concentration: 25 µM) | 1.02 ± 0.015 | 0.723 ± 0.087
46 | CC1(C)O[C@@H]2C[C@H]3[C@@H]4C[C@H](F)C5=CC(=O)C=C[C@]5(C)[C@@]4(F)[C@@H](O)C[C@]3(C)[C@]2(C(=O)CO)O1 [Fluocinolone Acetonide] (concentration: 25 µM) | 0.958 ± 0.037 | 0.55 ± 0.08
47 | CNCCC=C1c2ccccc2CCc2ccccc21 [Nortriptyline·HCl] (concentration: 25 µM) | 1.06 ± 0.025 | 0.498 ± 0.056
